# From PubChem BioAssay
# This is one part of a sample in which hits are shown more often than they occur.
# CHX counter: counter-screen hit for Shiga toxin inhibitors, cycloheximide; cell reporter, cycloheximide protein synthesis inhibition counterscreen; max response, %; 300,000 tested, 12% active; AID 2314; in the data active = max response mostly above about 13%, no sharp cut-off; inactive = mostly below about 14%; note: read at 38.3 µM for the half of the compounds with a filed dose; 0% is about no effect
# LmPK inh: inhibitors of Leishmania mexicana pyruvate kinase; Q27686; Potency, µM (highest dose often 57.5 µM), without a hit: top-dose activity change, negative = inhibition, hits mostly inhibitors; 290,000 tested, 0.37% active; purified LmPK, Kinase-Glo ATP luminescence, 1 h; AID 1721; note: potency is the fitted concentration of half-maximal effect; % is set by controls: 0 for no effect and ±100 for the full control effect
#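 Purified LmPK (0.1 nM) converted ADP (0.1 mM) to ATP with PEP (0.5 mM) in imidazole buffer pH 7.2 with KCl and MgCl2, 1 h at room temperature. ATP was read by Kinase-Glo luminescence; data normalized to uninhibited and no-enzyme controls.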
# Tb PYK inh: T. brucei pyruvate kinase inhibition; Q57TT1; TbPYK enzyme, Kinase-Glo Plus ATP luminescence, 45 min; Potency, µM (titrated, usually from 76.8 µM), without a hit: top-dose activity, negative = inhibition, usual class: inhibitors; 410,000 tested, 0.12% active; AID 624173; note: potency is the fitted concentration of half-maximal effect; % is set by controls: 0 for no effect and ±100 for the full control effect; nearly all actives have a fitted effect of over 50% in size
#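 Quantitative HTS: titrated library compounds versus trypanosomal pyruvate kinase in TEA buffer (pH 7.2) containing KCl, MgCl2, BSA and Tween-20. Reactions were initiated with ADP, 130 uM final. Kinase-Glo Plus luminescence was read after 45 min at RT.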
# FBPA Giardia inh: blocks Giardia fructose-bisphosphate aldolase activity. purified Giardia FBPA. Potency, µM (series often up to 59.6 µM), for inactives: top-dose activity, negative = inhibition, most hits filed as inhibitors. 290,000 tested, 0.71% active; note: potency is the fitted concentration of half-maximal effect; % is set by controls: 0 for no effect and ±100 for the full control effect; nearly all actives have a fitted effect of over 55% in size
# Target sequence (A8B2U2 whole entry, looked up): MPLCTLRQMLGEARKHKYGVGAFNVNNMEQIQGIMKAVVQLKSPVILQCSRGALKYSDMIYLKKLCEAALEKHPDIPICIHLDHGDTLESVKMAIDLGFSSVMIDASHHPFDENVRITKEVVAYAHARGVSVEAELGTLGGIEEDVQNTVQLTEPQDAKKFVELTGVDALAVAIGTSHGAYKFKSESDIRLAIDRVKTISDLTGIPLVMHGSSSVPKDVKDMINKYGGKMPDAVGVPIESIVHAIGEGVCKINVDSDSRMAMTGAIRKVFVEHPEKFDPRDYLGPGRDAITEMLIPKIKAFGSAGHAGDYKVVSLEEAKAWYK
#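 Giardia FBPA (40 nM reagent) was preincubated 10 min at RT with compound (up to 57.5 uM final), then substrate plus GAPDH/TPI/NAD/arsenate coupling system with diaphorase/resazurin was added; resorufin fluorescence (525/598 nm) was read after 20 min.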
# Shiga toxin inh: inhibitors of Shiga toxin in Vero cells. Vero cells, Shiga toxin protein synthesis inhibition reporter. inhibition, % at 38.7 µM. 290,000 tested, 9.2% active. AID 2315; in the data active = inhibition mostly above about 28%, no sharp cut-off; inactive = mostly below about 43%; note: 0% is about no effect
# Sm TGR block: S. mansoni TGR enzyme inhibition | 360,000 tested, 3% active | AID 485364 | Q962Y6 | purified TGR, DTNB reduction, TNB absorbance 405 nm | Potency, µM (top dose mostly 114 µM), without a hit: at the top dose activity change, negative = inhibition, usual class: inhibitors; note: potency is the fitted concentration of half-maximal effect; % is set by controls: 0 for no effect and ±100 for the full control effect; nearly all actives have a fitted effect of over 60% in size
#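 Kinetic colorimetric format: TGR-catalysed, NADPH-driven DTNB reduction monitored via TNB absorbance. Enzyme dispensed at 20 nM; compound exposure 15 min at room temperature before reaction start.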
# Numbers without * were called inactive; ? = inconclusive; · = no result shown; + = active, no number; ! = not active in a repeat; [ ] = dose if it differs, or a comment. Unless noted, calls come from the whole dose curve; as a rule, active = well fitted curve in the direction sought with a large enough effect; inconclusive = small, poorly fitted or top-dose-only effect, or another doubt; inactive = no such curve, though single readings can be large; an effect the other way counts as inactive or inconclusive.
SMILES,CHX counter,LmPK inh,Tb PYK inh,FBPA Giardia inh,Shiga toxin inh,Sm TGR block
CC(=O)Nc1ccc(NC(=O)c2cc(S(=O)(=O)N3CCCCC3)ccc2N2CCOCC2)cc1,·,·,-14%,·,·,·
Cc1cc(Br)c2c(c1)=C(c1sc(N3CCCCCC3)nc1O)C(=O)N=2,17*,-3%,0%,1%,63*,0%
Cc1ccc(C(=O)CC(Nc2ccc(F)cc2)c2ccccc2)cc1 (configuration not stated),1,0%,-2%,-4%,-1,5%
O=C(Nc1cccc(Cl)c1)OCc1cnc(Cl)s1,14*,0%,0%,-6%,31,-1%
COc1ccc(N=Cc2ccccc2O)cc1,·,·,3%,·,·,·
O=C(Nc1ccccc1)Nc1csc2ccccc12,51*,7%,-1%,-12%,148*,11%
Cc1nc2cc(-c3ccc(F)cc3)[nH]n2c(=O)c1C,32*,-9%,-2%,-11%,84*,-136%
Cc1ccccc1CNC(=O)C(=O)NCC(c1ccco1)S(=O)(=O)c1cccs1 (configuration not stated),·,·,-5%,·,·,?
COc1ccc2[nH]cc(CCNC(=O)Nc3cc(C)cc(C)c3)c2c1,·,·,0%,·,·,-4%
CC1=C(C(=O)Nc2ccccn2)C(c2ccccc2Cl)NC(=S)N1 (configuration not stated),40*,-5%,-3%,-3%,100*,0%
COc1ccc(C2=NN(CC(=O)Nc3ccccc3C)C(=O)CC2)cc1,12*,-5%,4%,1%,12,5%
O=C(/C=C/c1ccc(F)cc1)N1CCN(c2ccccn2)CC1,15,0%,-4%,1%,+,5%
CCn1c(Cc2c(C)[nH]c3ccccc23)nnc1SCC(=O)NCc1ccco1,-2,9%,-11%,1%,-6,0%
Cc1ccc(NC(=O)c2c(C)oc3ccc(O)c(CN4CCCCCC4)c23)cc1,·,·,0%,·,·,-17%
NCCS,-2,1%,-1%,16µM*!,-14,-11%
Cc1ccc(C(=O)Nc2ccncc2)cc1[N+](=O)[O-],-3,0%,0%,14%,-7,0%
COc1ccc(C(=O)Nc2ccccc2C(=O)OCc2cc(=O)n3c4c(sc3n2)CCCC4)cc1,·,·,-4%,·,·,4%
COc1cc(CN(C(=O)COc2ccc(Br)cc2)c2ccccn2)cc(OC)c1OC,·,·,2%,·,·,2%
CC(C)c1ccc(NC(=O)C(c2ccc3c(c2)OCO3)N2CCCCC2)cc1 (configuration not stated),-1,12%,5%,-11%,33,0%
COc1cc(-c2nnc(-c3ccco3)o2)ccc1OCc1ccccc1,39*,-4%,4%,0%,59*,3%
COc1ccc2c(c1OC)C(=O)N1c3ccccc3C(=O)OC21 (configuration not stated),·,·,·,5%,·,·
O=C(Nc1ccc([N+](=O)[O-])cc1)N1CCCCCC1,41*,-7%,0%,2%,50*,-3%
O=C(N/N=C/c1ccc(N2CCOCC2)cc1)c1ccc(NS(=O)(=O)c2cccs2)cc1,8,1%,10%,-2%,13,0%
COc1ccc(C(=O)OCCc2ccc(O)cc2)cc1,38*,1%,7%,-3%,50*,-15%
COc1cccc2cc(C(=O)NC3CC4CCC3C4)oc12 (configuration not stated),14*,0%,-6%,-11%,21,-11%
SMILES,CHX counter,LmPK inh,Tb PYK inh,FBPA Giardia inh,Shiga toxin inh,Sm TGR block
Cc1[nH]c(=O)c(C(=O)/C=C/c2ccccc2F)c2c1CCCC2,-3,2%,6%,-14%,-14,100µM*
Cn1cccc1/C=N/NC(=O)c1ccc[n+]([O-])c1,-2,4%,3%,-5%,18,3%
Cn1cc(C(=O)NCc2ccc(Cl)cc2)c(=O)c2cc(S(=O)(=O)N3CCCCCC3)ccc21,·,·,8%,·,·,4%
COc1cccc2cc(C(=O)C3=C(O)C(=O)N(CCN4CCOCC4)C3c3ccc(Cl)cc3)oc12 (configuration not stated),-3,2%,-8%,3%,6,40µM*
CCOc1ccc(CNCc2ccccc2Cl)cc1,32*,0%,1%,-1%,51*,-16%
CN(Cc1ccccc1)C(=O)COC(=O)c1cc(Cl)nc(Cl)c1,-3,2%,0%,1%,-6,2%
O=C(O)C1CC(CCCP(=O)(O)O)CCN1 (configuration not stated),9,·,·,-5%,2,·
Cc1c(NC(=O)COC(=O)CSc2ccc([N+](=O)[O-])cc2)c(=O)n(-c2ccccc2)n1C,·,·,3%,·,·,1%
CC1CCCCN1Cc1c(O)ccc2c(=O)c(-c3nc4ccccc4s3)coc12 (configuration not stated),28*,7%,6%,-1%,61*,0%
N#Cc1ccc(CSc2nc(N)cc(=O)[nH]2)cc1,-3,3%,-2%,-11%,-7,-3%
Cc1ccc(NC(=O)NNC(=O)c2cccs2)cc1,17*,3%,4%,3%,38*,0%
CCOc1ccccc1C(=O)N(Cc1cc(OC)c(OC)c(OC)c1)c1ccccn1,·,·,-7%,·,·,5%
CC(=O)Cn1nnc2sc3c(c2c1=O)CCC(C(C)(C)C)C3 (configuration not stated),66*,7%,1%,-2%,88*,1%
CCn1c(=O)c(=O)n(CC)c2cc(N3CCCCC3)c(NC(=O)c3cccc(OC)c3)cc21,·,·,-6%,·,·,5%
CN1c2ccccc2Oc2nnc(Cl)cc21,-2,0%,8%,-2%,-15,·
Oc1ccc(N=Cc2ccc(-c3cccs3)s2)cc1,7,-1%,-22%,3.5µM*,49,22µM*
O=C(/C=C/c1ccccc1)Oc1cccc2cccnc12,9,1%,-17%,-21%,23,0%
c1ccc(-c2cnc(-c3cccnc3)o2)cc1,49*,-13%,3%,2%,59,5%
O=C(C1=C(O)/C(=C/c2ccc(O)cc2)CCC1)C(F)(F)F,30*,-4%,-7%,-11%,44*,?
CCOC(=O)C1CCCN(C(=O)c2cc(COc3ccc(C)nc3)on2)C1 (configuration not stated),51*,-7%,-6%,·,73*,?
COc1ccc(CC(=O)NCC(c2ccc(OC)cc2)N(C)C)cc1 (configuration not stated),5,-5%,1%,6%,-4,-26%
CCOC(=O)c1cc(C)n(CC2CCC(C(=O)Nc3ccc(C(C)=O)cc3)CC2)c1C (configuration not stated),·,·,8%,·,·,4%
CSCC[C@H](NC(=O)[C@H](CO)NC(=O)[C@H](Cc1ccc(O)cc1)NC(=O)[C@@H](N)CO)C(=O)N[C@@H](CCC(=O)O)C(=O)N[C@@H](Cc1cnc[nH]1)C(=O)N[C@@H](Cc1ccccc1)C(=O)N[C@@H](CCCNC(=N)N)C(=O)N[C@@H](Cc1c[nH]c2ccccc12)C(=O)NCC(=O)N[C@@H](CCCCN)C(=O)N1CCC[C@H]1C(=O)N[C@H](C(=O)NCC(=O)N[C@@H](CCCCN)C(=O)N[C@@H](CCCCN)C(=O)N[C@@H](CCCNC(=N)N)C(=O)N[C@@H](CCCNC(=N)N)C(=O)N1CCC[C@H]1C(=O)N[C@H](C(=O)N[C@@H](CCCCN)C(=O)N[C@H](C(=O)N[C@@H](Cc1ccc(O)cc1)C(=O)N1CCC[C@H]1C(=O)N[C@@H](CC(N)=O)C(=O)NCC(=O)N[C@@H](C)C(=O)N[C@@H](CCC(=O)O)C(=O)N[C@@H](CC(=O)O)C(=O)N[C@@H](CCC(=O)O)C(=O)N[C@@H](CO)C(=O)N[C@@H](C)C(=O)N[C@@H](CCC(=O)O)C(=O)N[C@@H](C)C(=O)N[C@@H](Cc1ccccc1)C(=O)N1CCC[C@H]1C(=O)N[C@@H](CC(C)C)C(=O)N[C@@H](CCC(=O)O)C(=O)N[C@@H](Cc1ccccc1)C(=O)O)C(C)C)C(C)C)C(C)C,-4,·,·,5%,-5,·
Cc1ccccc1N=Nc1c(N)n[nH]c1N,9,1%,-3%,11%,9,-11%
O=C(Nc1ccc2c(c1)OCO2)C1CC(c2ccc(Cl)cc2)=NO1 (configuration not stated),-3,3%,2%,-6%,-6,13%
